Source: PubChem BioAssay (Tox21)
Results filed as inconclusive are left out. Active and inactive are the calls of the source. Unless noted, calls follow the shape of the full dose curve.

How the values were obtained:
[1] = Nuclear factor erythroid 2-related factor 2/antioxidant responsive element (Nrf2/ARE) small molecule agonists: qHTS cell viability counter screen in human keratinocytes (AID 1919968; active = well fitted curve in the direction sought with a large enough effect in the repeat runs; an effect the other way counts as inactive or inconclusive; also: nearly all actives have a fitted effect of over 55% in size; also: potency is read from the fitted curve at half-maximal effect)
Method in brief: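 Fluorescence read-out from CellTiter-Fluor after 1 h at 37 C. Wells held HaCaT-derived ARE-luciferase reporter cells (1,500/well) treated 23 h with DMSO-dissolved compounds. Run in the same wells as the luciferase agonist read.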

[2] = Nuclear factor erythroid 2-related factor 2/antioxidant responsive element (Nrf2/ARE) small molecule agonists: luciferase reporter gene qHTS assay in human keratinocytes (AID 1919969); also: nearly all actives have a fitted effect of over 35% in size; also: potency is read from the fitted curve at half-maximal effect
[3] = biological target: Gonadotropin-releasing hormone receptor (Homo sapiens) (UniProt P30968); assay: Human gonadotropin-releasing hormone receptor (GnRHR) small molecule agonists, calcium flux assay in GnRHR-HEK293 cells (AID 1920063); also: nearly all actives have a fitted effect of over 35% in size
Method in brief: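 Calcium-dye fluorescence, Ex/Em=480/540, recorded every 1 sec over 3 min after compound addition to GnRHR-HEK293 cells. Cells had been seeded 18 hours earlier and dye-loaded for 1 hour at 37 C. Fifteen concentrations, triplicates.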

[4] = biological target: KiSS-1 receptor (Homo sapiens) (UniProt Q969F8); assay: Human kisspeptin (KISS1R) small molecule agonists, calcium flux assay in KISS1R-HEK293 cells (AID 1920064; active = well fitted curve in the direction sought with a large enough effect in the repeat runs; an effect the other way counts as inactive or inconclusive)
Method in brief: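 Calcium flux read-out: kinetic fluorescence at Ex/Em=480/540, 1 s intervals over 3 min, after pin-tool compound addition to dye-loaded KISS1R-HEK293 cells. Fifteen concentrations, triplicates.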

[5] = G protein-coupled receptor (GPCR) small molecule agonists, calcium flux assay: HEK293 wild type cell line counter screen (AID 1920065)
Method in brief: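 Agonist mode; 18 h seeding at 37 C, 1 h dye load at 37 C; compounds pinned from DMSO, ATP as positive control; kinetic fluorescence 480/540 nm, 3 min, 1 s reads; 15 concentrations, triplicate.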

[6] = p53 small molecule agonists, cell-based qHTS assay with human liver microsomes (AID 1963577);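 also: p53 response element beta-lactamase reporter cells with liver microsomes plus NADPH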
Method in brief: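 p53RE-bla cells; 5 h settle, 37 C/5% CO2; cpd + HLM 0.5 mg/mL + NADPH 0.5 mg/mL (final); 16 h 37 C; LiveBLAzer 2 h RT dark; fluorescence readout.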

[7] = p53 small molecule agonists, cell-based qHTS assay with rat liver microsomes (AID 1963578)
Method in brief: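 Rat liver microsome activation: microsomes 0.5 mg/mL, NADPH 0.5 mg/mL final; p53RE-bla cells, 16 h 37 C; LiveBLAzer readout, 2 h RT dark.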

[8] = p53 small molecule agonists, cell-based qHTS assay with rat liver microsomes: qHTS cell viability counter screen (AID 1963580); also: nearly all actives have a fitted effect of over 45% in size
Method in brief: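 Rat liver microsome (0.5 mg/mL final) and NADPH (0.5 mg/mL final) co-incubation with compounds for 16 h at 37 C on HCT-116 p53RE-bla cells; cytotoxicity taken from intracellular ATP luminescence.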

[9] = p53 small molecule agonists, cell-based qHTS assay (AID 1963582; active = well fitted activation curve with a large enough effect in the signal ratio in the repeat runs, not every such curve was filed as active; the % refers to the signal ratio)
Method in brief: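 Fluorescence intensity read-out of a beta-lactamase reporter under a p53 response element. Cells were exposed to DMSO-dissolved compounds for 16 h at 37 C, then developed with FRET substrate for 2 h at RT.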

[10] = biological target: 5-hydroxytryptamine receptor 2A (Homo sapiens) (UniProt P28223); assay: 5-hydroxytryptamine receptor 2A (HTR2A) small molecule antagonists, cell-based qHTS assay (AID 1963586); also: nearly all actives have a fitted effect of over 45% in size; also: potency is read from the fitted curve at half-maximal effect
Method in brief: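 CHO cells stably expressing human HTR2A were plated for 18 h at 37 C, then loaded with calcium dye for 1 h. Compounds were preincubated 5 min at room temperature before DOI (4 nM solution) was added. Kinetic fluorescence was read for 3 min.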

[11] = biological target: Muscarinic acetylcholine receptor M1 (Homo sapiens) (UniProt P11229); assay: Cholinergic receptor muscarinic 1 (CHRM1) small molecule antagonists, cell-based qHTS assay (AID 1963588); also: nearly all actives have a fitted effect of over 40% in size
Method in brief: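 Compounds were tested at 15 concentrations in three independent runs. Dye-loaded CHRM1-CHO cells were exposed 5 min at room temperature before stimulation by acetylcholine added at 50nM. Intracellular calcium was read kinetically on FDSS for 3 min.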

[12] = cAMP Responsive Elements (CRE) small molecule agonists, cell-based qHTS assay (AID 1963590)
Method in brief: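 Beta-lactamase reporter readout: LiveBLAzer B/G FRET substrate, 2 h at room temperature, added after 3 h compound treatment of CRE-bla HEK 293T cells at 37 C/5% CO2.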

[13] = cAMP Responsive Elements (CRE) small molecule antagonists, cell-based qHTS assay (AID 1963591; active = well fitted inhibition curve with a large enough effect in the signal ratio in the repeat runs, not every such curve was filed as active; the % refers to the signal ratio)
Method in brief: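 HEK293T CRE-bla; 18 h preincubation; compound pin-transfer; NKH477 0.25 uM final, 3 h, 37 C; LiveBLAzer FRET substrate 2 h RT.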

[14] = biological target: Beta-2 adrenergic receptor (Homo sapiens) (UniProt P07550); assay: Adrenergic beta2 receptor (ADRB2) small molecule antagonists, cell-based qHTS assay (AID 1963592); also: series mostly up to about 92 µM; nearly all actives have a fitted effect of over 50% in size
Method in brief: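 Assay format: CHO-ADRB2 cells, 18-20hr seeding at 37C/5% CO2, then compound plus 1nM isoproterenol agonist mix for 0.5hr RT. Homogeneous time-resolved fluorescence cAMP detection after 1hr, expressed as 665/615 nm ratio.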

[15] = biological target: D(2) dopamine receptor (Homo sapiens) (UniProt P14416); assay: Dopamine D2 receptor (DRD2) small molecule agonists, cell-based qHTS assay (AID 1963594); also: nearly all actives have a fitted effect of over 35% in size
Method in brief: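 cAMP accumulation in DRD2-HEK293 cells measured by HTRF after 1 h detection; compounds added 10 min before NKH477 (200nM […]) forskolin-analogue stimulation, 30 min at room temperature, with Ro20-1724 present at 0.1 mM final.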

[16] = biological target: D(2) dopamine receptor (Homo sapiens) (UniProt P14416); assay: Dopamine D2 receptor (DRD2) small molecule antagonists, cell-based qHTS assay (AID 1963595; active = well fitted inhibition curve with a large enough effect in the signal ratio in the repeat runs, with a control signal flat; the % refers to the signal ratio)
Method in brief: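 HTRF cAMP read-out at 665 and 620 nm emission (340 nm excitation). Antagonist mode: compounds were tested against 12 nM quinpirole in DRD2-HEK293 cells, with 200 nM NKH477 raising cAMP and 0.1 mM Ro20-1724 blocking its breakdown.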

[17] = p53 small molecule agonists, cell-based qHTS assay: qHTS cell viability counter screen (AID 1963581); also: nearly all actives have a fitted effect of over 45% in size
Method in brief: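 Cytotoxicity read-out: ATP-based luminescence (CellTiter-Glo, 30 min RT) measured in the same wells as the p53 reporter assay, HCT-116 p53RE-bla cells, 16 h compound exposure at 37 C.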

[18] = biological target: 5-hydroxytryptamine receptor 2A (Homo sapiens) (UniProt P28223); assay: 5-hydroxytryptamine receptor 2A (HTR2A) small molecule agonists, cell-based qHTS assay (AID 1963587); also: nearly all actives have a fitted effect of over 30% in size
Method in brief: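 Kinetic calcium-flux fluorescence (2 min, 1 sec intervals) after compound addition in agonist mode. HTR2A-CHO cells were cultured 18 h, then dye-loaded 1 h at 37 C.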

[19] = biological target: Muscarinic acetylcholine receptor M1 (Homo sapiens) (UniProt P11229); assay: Cholinergic receptor muscarinic 1 (CHRM1) small molecule agonists, cell-based qHTS assay (AID 1963589); also: nearly all actives have a fitted effect of over 35% in size
Method in brief: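 Calcium flux read-out: kinetic fluorescence at 1 sec intervals after pin-tool compound addition to dye-loaded CHRM1-CHO cells (human M1). Agonist mode; 15 concentrations tested in triplicate independent runs.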

[20] = biological target: Beta-2 adrenergic receptor (Homo sapiens) (UniProt P07550); assay: Adrenergic beta2 receptor (ADRB2) small molecule agonists, cell-based qHTS assay (AID 1963593);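 also: CHO cells stably overexpressing human ADRB2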
Method in brief: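 CHO cells stably over-expressing ADRB2 were plated overnight at 37C, then dosed with compounds plus a stimulation mix containing 100uM IBMX and 25uM Ro-20-1724 for 0.5hr at room temperature. cAMP was measured by HTRF competition, 1hr.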
% is scaled to controls: 0 for no effect and ±100 for the full control effect.

Muscarinic acetylcholine receptor M1 (Homo sapiens), sequence (P11229 whole entry, looked up): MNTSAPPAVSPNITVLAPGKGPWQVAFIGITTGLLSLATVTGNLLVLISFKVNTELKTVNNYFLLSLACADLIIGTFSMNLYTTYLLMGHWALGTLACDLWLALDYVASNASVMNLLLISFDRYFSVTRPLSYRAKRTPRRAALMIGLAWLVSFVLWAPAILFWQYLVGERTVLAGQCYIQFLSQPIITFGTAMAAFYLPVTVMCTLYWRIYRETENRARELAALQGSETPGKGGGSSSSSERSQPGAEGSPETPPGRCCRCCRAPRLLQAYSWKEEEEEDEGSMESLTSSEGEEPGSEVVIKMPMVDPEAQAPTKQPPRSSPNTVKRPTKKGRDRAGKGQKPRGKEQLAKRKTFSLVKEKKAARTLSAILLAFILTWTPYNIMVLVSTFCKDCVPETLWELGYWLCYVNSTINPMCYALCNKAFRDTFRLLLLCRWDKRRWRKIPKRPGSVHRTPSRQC
Gonadotropin-releasing hormone receptor (Homo sapiens), sequence (P30968 whole entry, looked up): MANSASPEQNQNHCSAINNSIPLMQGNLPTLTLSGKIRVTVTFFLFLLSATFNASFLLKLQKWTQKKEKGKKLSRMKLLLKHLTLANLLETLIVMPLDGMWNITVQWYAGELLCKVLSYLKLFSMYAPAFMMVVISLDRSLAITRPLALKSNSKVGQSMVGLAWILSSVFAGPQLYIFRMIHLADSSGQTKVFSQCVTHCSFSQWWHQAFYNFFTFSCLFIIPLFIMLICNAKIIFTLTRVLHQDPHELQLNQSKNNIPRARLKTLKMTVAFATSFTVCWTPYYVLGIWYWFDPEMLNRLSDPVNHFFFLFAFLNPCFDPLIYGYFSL
Beta-2 adrenergic receptor (Homo sapiens), sequence (P07550 whole entry, looked up): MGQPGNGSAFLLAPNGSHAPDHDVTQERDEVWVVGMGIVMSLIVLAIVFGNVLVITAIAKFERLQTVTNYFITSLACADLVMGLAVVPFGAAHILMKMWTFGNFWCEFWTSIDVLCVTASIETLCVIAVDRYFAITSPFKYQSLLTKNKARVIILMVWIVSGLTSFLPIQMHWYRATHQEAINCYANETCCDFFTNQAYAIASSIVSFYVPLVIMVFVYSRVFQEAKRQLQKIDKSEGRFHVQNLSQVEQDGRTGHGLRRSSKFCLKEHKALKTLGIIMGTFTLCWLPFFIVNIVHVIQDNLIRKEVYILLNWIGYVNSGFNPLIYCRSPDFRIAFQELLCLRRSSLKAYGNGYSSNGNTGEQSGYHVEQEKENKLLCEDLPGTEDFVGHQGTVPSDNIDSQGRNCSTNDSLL
D(2) dopamine receptor (Homo sapiens), sequence (P14416 whole entry, looked up): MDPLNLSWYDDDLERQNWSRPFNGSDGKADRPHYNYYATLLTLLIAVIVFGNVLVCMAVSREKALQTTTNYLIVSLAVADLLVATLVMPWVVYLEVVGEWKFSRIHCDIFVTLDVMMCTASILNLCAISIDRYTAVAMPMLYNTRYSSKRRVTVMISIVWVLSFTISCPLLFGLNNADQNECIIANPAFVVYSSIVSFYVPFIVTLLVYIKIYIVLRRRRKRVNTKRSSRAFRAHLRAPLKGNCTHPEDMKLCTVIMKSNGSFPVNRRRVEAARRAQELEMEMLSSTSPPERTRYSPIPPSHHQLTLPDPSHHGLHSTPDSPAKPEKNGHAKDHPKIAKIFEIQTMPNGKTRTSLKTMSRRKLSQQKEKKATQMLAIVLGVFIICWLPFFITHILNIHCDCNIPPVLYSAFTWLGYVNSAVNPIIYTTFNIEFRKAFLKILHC
5-hydroxytryptamine receptor 2A (Homo sapiens), sequence (P28223 whole entry, looked up): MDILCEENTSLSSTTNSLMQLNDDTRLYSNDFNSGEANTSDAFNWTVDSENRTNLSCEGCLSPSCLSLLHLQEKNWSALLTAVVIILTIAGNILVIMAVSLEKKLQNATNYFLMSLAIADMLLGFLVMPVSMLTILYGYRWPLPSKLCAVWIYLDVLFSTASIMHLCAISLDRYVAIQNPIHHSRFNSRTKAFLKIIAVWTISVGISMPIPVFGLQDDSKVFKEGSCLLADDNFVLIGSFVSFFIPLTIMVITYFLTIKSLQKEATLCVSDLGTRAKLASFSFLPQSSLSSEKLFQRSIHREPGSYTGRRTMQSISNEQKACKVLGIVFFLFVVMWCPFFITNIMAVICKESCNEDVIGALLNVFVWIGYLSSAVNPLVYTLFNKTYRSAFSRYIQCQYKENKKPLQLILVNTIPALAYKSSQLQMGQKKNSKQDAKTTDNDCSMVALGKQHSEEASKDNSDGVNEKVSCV
KiSS-1 receptor (Homo sapiens), sequence (Q969F8 whole entry, looked up): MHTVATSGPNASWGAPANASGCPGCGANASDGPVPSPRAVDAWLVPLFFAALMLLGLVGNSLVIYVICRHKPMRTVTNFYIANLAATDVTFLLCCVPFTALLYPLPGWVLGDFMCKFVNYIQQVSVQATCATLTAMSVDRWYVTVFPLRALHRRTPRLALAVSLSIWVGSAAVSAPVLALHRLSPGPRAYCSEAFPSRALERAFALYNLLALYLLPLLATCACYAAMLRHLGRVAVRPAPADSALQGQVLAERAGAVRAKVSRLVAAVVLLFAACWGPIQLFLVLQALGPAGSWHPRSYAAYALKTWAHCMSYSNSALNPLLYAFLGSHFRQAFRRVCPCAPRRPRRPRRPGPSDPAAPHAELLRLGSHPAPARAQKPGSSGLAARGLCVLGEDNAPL

BrC(Br)C(Br)Br
inactive: Potency [1] | Potency [2] | Potency [3] | outcome [4] | outcome [5] | Potency [6] | Potency [7] | Potency [8] | Potency [9] | Potency [10] | Potency [11] | Potency [12] | Potency [13] | Potency [14] | Potency [15] | Potency [16]

CCCCCc1ccco1
active: Potency [2] 44.7 µM
inactive: Potency [1] | Potency [3] | outcome [4] | outcome [5] | Potency [6] | Potency [7] | Potency [17] | Potency [9] | Potency [10] | Potency [18] | Potency [19] | Potency [13] | Potency [20] | Potency [15]

CCCC(=O)c1cc(O)c(O)cc1O
inactive: Potency [3] | outcome [4] | outcome [5] | Potency [6] | Potency [7] | Potency [8] | Potency [10] | Potency [11]
active: Potency [1] 9.69 µM | Potency [2] 4.86 µM

COC(=O)CCCCCCCCC(=O)OC
inactive: Potency [1] | Potency [2] | Potency [3] | outcome [4] | outcome [5] | Potency [6] | Potency [7] | Potency [17] | Potency [9] | Potency [18] | Potency [11] | Potency [19] | Potency [13] | Potency [14] | Potency [20]

CNC(=O)c1cc(Oc2ccc(NC(=O)Nc3ccc(Cl)c(C(F)(F)F)c3)cc2)ccn1
inactive: Potency [2] | Potency [3] | outcome [4] | outcome [5] | Potency [6] | Potency [7] | Potency [17] | Potency [18] | Potency [11] | Potency [14] | Potency [15] | Potency [16]
active: Potency [1] 26.6 µM

CCCCCCCCCCCCCCCCCl
inactive: activity change, negative = cytotoxicity [1] -5.35% [at 19 µM] | activity, positive = activation [2] -7.33% [at 19 µM] | activity change [3] 0.762% [at 11.8 µM, hits give high values] | activation [4] 2.27% [at 15.8 µM] | activation [5] 0.033% [at 11.8 µM] | activation [6] 1.18% [at 13.5 µM] | activation [7] 0.0918% [at 13.6 µM] | activity change, negative = cytotoxicity [17] -1.41% [at 13.5 µM] | activation [9] 0.101% [at 13.5 µM] | activity, negative = inhibition [10] 12.6% [at 12.7 µM] | activation [18] -4.65% [at 15.9 µM] | activity, negative = inhibition [11] -6.96% [at 12.6 µM] | activation [19] -0.468% [at 15.8 µM] | activation [12] -1.81% [at 19 µM] | activity change, negative = inhibition [13] -10.5% [at 18.9 µM] | activity change, negative = inhibition [14] -9.7% [at 19 µM] | Potency [20] | activation [15] -1.48% [at 19 µM] | activity change, negative = inhibition [16] 2.16% [at 18.9 µM]

C=CC(=C)CC/C=C(\C)CCC=C(C)C
inactive: activity change, negative = cytotoxicity [1] -0.584% [at 19 µM] | activity, positive = activation [2] 7.55% [at 19 µM] | activity change [3] 1.61% [at 11.8 µM, hits give high values] | activation [4] 5.69% [at 15.8 µM] | activation [5] -1.2% [at 11.8 µM] | activation [6] -0.261% [at 13.5 µM] | activation [7] 0.56% [at 13.6 µM] | activity change, negative = cytotoxicity [17] 2.84% [at 13.5 µM] | activity, negative = inhibition [10] 22.2% [at 12.7 µM] | activation [18] 6.61% [at 15.9 µM] | activity, negative = inhibition [11] -6.65% [at 12.6 µM] | activation [19] -0.116% [at 15.8 µM] | activation [12] 0.237% [at 19 µM] | activity change, negative = inhibition [13] 1.53% [at 18.9 µM] | activity change, negative = inhibition [14] 10.9% [at 19 µM] | Potency [20] | activation [15] -0.761% [at 19 µM] | activity change, negative = inhibition [16] -0.805% [at 18.9 µM]

CC(C)(C)NCC(O)COc1cccc2c1CCC(=O)N2 (centres undefined)
inactive: Potency [1] | Potency [2] | Potency [3] | outcome [4] | outcome [5] | Potency [6] | Potency [7] | Potency [9] | Potency [10] | Potency [18] | Potency [11] | Potency [19] | Potency [12] | Potency [13] | Potency [16]

C=C1C(CCl)(CCl)C2(Cl)C(Cl)C(Cl)C1(Cl)C2(Cl)Cl (centres undefined)
inactive: Potency [3] | outcome [4] | outcome [5] | Potency [6] | Potency [7] | Potency [8] | Potency [10] | Potency [18] | Potency [19] | Potency [20] | Potency [15] | Potency [16]
active: Potency [1] 38.1 µM | Potency [2] 15.2 µM

COC(=O)C(C)(C)C
inactive: Potency [1] | Potency [2] | Potency [3] | outcome [4] | outcome [5] | Potency [6] | Potency [7] | Potency [8] | Potency [10] | Potency [18] | Potency [11] | Potency [12] | Potency [13] | Potency [14] | Potency [15] | Potency [16]

CN(C)CCCOC1(Cc2ccccc2)CCCCCC1
active: Potency [10] 10.3 µM
inactive: Potency [1] | Potency [2] | Potency [3] | outcome [4] | outcome [5] | Potency [6] | Potency [7] | Potency [8] | Potency [18] | Potency [11] | Potency [19] | Potency [12] | Potency [13] | Potency [14] | Potency [20] | Potency [15] | Potency [16]
